Records with an inconclusive call do not appear. Entries that show only a call come without a potency. Unmarked numbers belong to inactive results. Activity calls are given as the source filed them. The call rests on the fitted dose curve.
Assay: qHTS assay to identify small molecule agonists of the endoplasmic reticulum stress response signaling pathway - cell viability counter screen (AID 1159517); further: nearly all actives have a fitted effect of over 50% in size
Conditions: ESRE-bla HeLa viability, CellTiter-Glo luminescence, 5 h; series mostly up to 61 µM
Description: U.S. Tox21 Program National Center for Advancing Translational Sciences [NCATS] NIH Chemical Genomics Center [NCGC] U.S. Environmental Protection Agency [EPA] National Institutes of Environmental Health Sciences [NIEHS] National Toxicology Program [NTP] U.S. Food and Drug Administration [FDA] Tox21 Assay Overview: Endoplasmic Reticulum (ER) plays an important role in cellular signaling, protein folding/maturation, stress response, lipid biosynthesis, calcium storage and release etc. Under stress conditions, proteins in ER misfold or unfold, and leading to the expression of ER stress responsive genes. ER stress has been associated with a variety of pathophysiological conditions such as cancer, inflammation, neurodegenerative diseases, diabetes, ischemic heart disease etc. To identify the compounds that induce ER stress response, an ER stress reporter cell line, CellSensor ESRE-bla HeLa (Life Technologies, Carlsbad, CA) containing a beta-lactamase reporter gene under control of the Endoplasmic reticulum Stress Response Element (ESRE) was used to screen Tox21 10K compound library. The cytotoxicity of the Tox21 compound library against the ESRE-bla HeLa cell line was tested in parallel by measuring cell viability using the CellTiter-Glo assay in the same wells.
Tox21 Assay Protocol Summary: ESRE-bla HeLa cells were dispensed at 1,500 cells/6 uL of assay medium per well into black wall/clear-bottom 1536-well plates using a Multidrop Combi (ThermoFisher Scientific, Waltham, MA) dispenser. After the assay plates were incubated at 37 C and 5% CO2 for an overnight, 23 nL of compounds dissolved in DMSO, positive controls or DMSO only was transferred to the assay plate by a Pintool station (Kalypsys, San Diego, CA). The assay plates were incubated at 37 C and 5% CO2 for 5 hr. One uL of LiveBLAzer B/G FRET substrate (Life Technologies) was added using a FRD (Flying Reagent Dispenser, Aurora Discovery, San Diego, CA) and the plates were incubated at room temperature for 2 hr. Fluorescence intensity (405 nm excitation, 460 nm and 530 nm emissions) was measured using an Envision plate reader (PerkinElmer, Shelton, CT). For cytotoxicity, 4 ul/well of CellTiter-Glo reagent was added into the assay plates using an FRD. After 30 min incubation at room temperature, the luminescence intensity was measured using a ViewLux plate reader (PerkinElmer).

| SMILES | Potency | activity change, negative = cytotoxicity |
| --- | --- | --- |
| CCNc1cc(O)ccc1C | inactive |  |
| O=C(O)c1ccc(S(=O)(=O)O)cc1C(=O)O | inactive |  |
| CN1Cc2cc(C(=O)N3CCC(C4CCNCC4)CC3)ccc2NC(CC(=O)O)C1=O (stereo not given) | inactive |  |
| CC(C)C[C@H]1C(=O)N2CCC[C@H]2[C@]2(O)O[C@](NC(=O)[C@@H]3C=C4c5cccc6[nH]c(Br)c(c56)C[C@H]4N(C)C3)(C(C)C)C(=O)N12 | inactive |  |
| CC[N+]1(CC)CCC(=C(c2ccccc2)c2ccccc2)C1C (stereo not given) | inactive |  |
| CCc1cc(C2=C(C(=O)O)N(c3ccccc3C(F)(F)F)S(=O)(=O)c3ccccc32)cc2c1OCO2 | inactive |  |
| CCCCc1nc2cccnc2n1Cc1ccc(-c2ccccc2-c2nnn[nH]2)cc1 | inactive |  |
| C[N+]1(C)CCC(OC(=O)C(O)(c2ccccc2)C2CCCC2)C1 (stereo not given) | inactive |  |
| CCCCCCCCCCCCCCCCOS(=O)(=O)O | inactive |  |
| CC(C)OC(=O)C(C)N(C(=O)c1ccccc1)c1ccc(F)c(Cl)c1 (stereo not given) | inactive |  |
| CCOCC(O)COc1ccc(NC(=O)CC[S+](C)C)cc1 (stereo not given) | inactive |  |
| Brc1c2ccccc2cc2ccccc12 | inactive |  |
| CC(=O)c1ccc2c(c1)N(CCCN1CCC(CCO)CC1)c1ccccc1S2 | inactive |  |
| CCCCCCCN | inactive |  |
| Cc1cc(C(=O)O)ccc1[N+](=O)[O-] | inactive |  |
| Nc1ccc(N)c2c1C(=O)c1ccccc1C2=O | inactive |  |
| CN(C)c1ccc(/C=C/c2ccc([N+](=O)[O-])cc2)cc1 |  | 15.7% [at 6.95 µM] |
| CC(=O)[O][Al][O]C(C)=O | inactive |  |
| CCCCC(CC)CN1C(=O)C2C3C=CC(C3)C2C1=O (stereo not given) | inactive |  |
| C#CCN(C)CCCOc1ccc(Cl)cc1Cl | inactive |  |

| SMILES | Potency | activity change, negative = cytotoxicity |
| --- | --- | --- |
| CC(C)O.CC(C)O.CCOC(=O)/C=C(\C)O.CCOC(=O)/C=C(\C)O.[Ti] | inactive |  |
| COc1cc(Cl)ccc1Oc1ccc(Cl)cc1Cl | inactive |  |
| O=C1CCC(=O)O1 | inactive |  |
| COc1cc2nc(N3CCN(C(=O)C4COc5ccccc5O4)CC3)nc(N)c2cc1OC (stereo not given) | inactive |  |
| Cc1[nH]c(C)c(Cl)c(=O)c1Cl | inactive |  |
| C[N+]1(CC2COC(c3ccccc3)(C3CCCCC3)O2)CCCCC1 (stereo not given) | inactive |  |
| CCCC(=O)Nc1ccc(O)c(C(C)=O)c1 | inactive |  |
| CCCCCCCCCCCC(=O)OC[C@@H](O)[C@H]1OC[C@H](OCCO)[C@H]1OCCO | inactive |  |
| O=S(=O)(Oc1ccc(Cl)cc1)c1ccccc1 | inactive |  |
| CCCCCC[C@@H](O)C/C=C\CCCCCCCC(=O)OC | inactive |  |
| C[C@H](CCC(=O)O)[C@H]1CC[C@H]2[C@@H]3CC[C@@H]4C[C@H](O)CC[C@]4(C)[C@H]3C[C@H](O)[C@]12C | inactive |  |
| CCCCCCCCO[C@@H]1O[C@H](CO)[C@@H](O)[C@H](O)[C@H]1O | inactive |  |
| CCCCCCc1ccc(-c2ccc(C#N)cc2)cc1 | inactive |  |
| CC1=CCCC(C)(C)C12CCC(C)O2 (stereo not given) | inactive |  |
| O=C(c1ccc(F)cc1)C1CCN(CCn2c(=S)[nH]c3ccccc3c2=O)CC1 | inactive |  |
| CCOC(=O)c1cccnc1 | inactive |  |
| CCC(=O)O[C@]1(C(=O)CCl)[C@@H](C)C[C@H]2[C@@H]3CCC4=CC(=O)C=C[C@]4(C)[C@@]3(F)[C@@H](O)C[C@@]21C | inactive |  |
| Cc1nn(C)c(Oc2ccccc2)c1/C=N/OCc1ccc(C(=O)OC(C)(C)C)cc1 | inactive |  |
| CCN(CC)c1ccc2c(-c3ccccc3C(=O)O)c3ccc(=[N+](CC)CC)cc-3oc2c1 | inactive |  |
| COc1ccc(-c2nc3ccc(C4=NNC(=O)CC4C)cc3[nH]2)cc1 (stereo not given) | inactive |  |
